Seven molecules from PubChem BioAssay (Tox21) can be followed below.

Values joined by “and” are separate entries in the source; they are usually repeats but may differ in a detail not shown here. Equal entries are not always repeated. A number with no mark means an inactive call. Inconclusive results are not listed. Active and inactive are the calls of the source. Unless noted, the call rests on the fitted dose curve.

A short description of test [1]: Nuclear factor erythroid 2-related factor 2/antioxidant responsive element (Nrf2/ARE) small molecule agonists: qHTS cell viability counter screen in human keratinocytes (AID 1919968; active means well fitted curve in the direction sought with a large enough effect in the repeat runs; an effect the other way counts as inactive or inconclusive; further: nearly all actives have a fitted effect of over 55% in size). In short, it runs like this:
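Viability counter-screen: KeratinoSens reporter cells, DMSO-delivered compounds, 23 h at 37 C, CellTiter-Fluor fluorescence.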
Background: qHTS replaces the single test concentration by a dilution series.

Test [2] in a line: Nuclear factor erythroid 2-related factor 2/antioxidant responsive element (Nrf2/ARE) small molecule agonists: luciferase reporter gene qHTS assay in human keratinocytes (AID 1919969). Further: nearly all actives have a fitted effect of over 35% in size. Further: potency means the concentration at half of the fitted maximal effect.
The target of test [3] is Gonadotropin-releasing hormone receptor (Homo sapiens) (UniProt P30968). Kind of test: Human gonadotropin-releasing hormone receptor (GnRHR) small molecule agonists, calcium flux assay in GnRHR-HEK293 cells (AID 1920063). Further: nearly all actives have a fitted effect of over 35% in size. In short, it runs like this: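 Tox21-format agonist screen using human GnRHR-expressing HEK293 cells and a fluorescent calcium dye; kinetic 3-min fluorescence reading after compound addition, 15-point concentration series run in triplicate.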
Chain of Gonadotropin-releasing hormone receptor (Homo sapiens) (P30968 whole entry, looked up): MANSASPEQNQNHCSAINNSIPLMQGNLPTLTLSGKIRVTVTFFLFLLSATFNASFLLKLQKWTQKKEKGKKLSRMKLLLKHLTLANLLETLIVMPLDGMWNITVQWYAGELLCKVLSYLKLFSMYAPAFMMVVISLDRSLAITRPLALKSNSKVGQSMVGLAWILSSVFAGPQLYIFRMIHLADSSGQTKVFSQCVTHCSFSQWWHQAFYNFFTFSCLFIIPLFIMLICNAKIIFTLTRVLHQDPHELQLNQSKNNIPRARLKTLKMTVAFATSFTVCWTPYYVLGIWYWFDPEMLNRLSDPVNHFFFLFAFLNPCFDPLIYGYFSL

The target in test [4] is KiSS-1 receptor (Homo sapiens) (UniProt Q969F8). Kind of test: Human kisspeptin (KISS1R) small molecule agonists, calcium flux assay in KISS1R-HEK293 cells (AID 1920064; active means well fitted curve in the direction sought with a large enough effect in the repeat runs; an effect the other way counts as inactive or inconclusive). In short, it runs like this: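 Intracellular calcium mobilization in KISS1R-HEK293 cells was recorded by fluorescence (Ex/Em 480/540) for 3 min following compound addition to cells pre-loaded 1 h with calcium dye.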
Chain of KiSS-1 receptor (Homo sapiens) (Q969F8 whole entry, looked up): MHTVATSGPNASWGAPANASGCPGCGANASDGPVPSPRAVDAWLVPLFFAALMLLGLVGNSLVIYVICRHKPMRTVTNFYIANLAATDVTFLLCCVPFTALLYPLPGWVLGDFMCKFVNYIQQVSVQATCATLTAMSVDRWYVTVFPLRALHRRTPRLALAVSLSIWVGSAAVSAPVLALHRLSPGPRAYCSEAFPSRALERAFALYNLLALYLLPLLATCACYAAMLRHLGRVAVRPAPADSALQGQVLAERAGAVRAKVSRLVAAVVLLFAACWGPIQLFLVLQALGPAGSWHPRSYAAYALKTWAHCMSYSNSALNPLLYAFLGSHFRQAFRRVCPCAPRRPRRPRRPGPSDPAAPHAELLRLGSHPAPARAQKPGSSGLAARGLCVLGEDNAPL

Test [5] in a line: G protein-coupled receptor (GPCR) small molecule agonists, calcium flux assay: HEK293 wild type cell line counter screen (AID 1920065). An outline of the steps: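 In this agonist-mode screen, ATP is the positive control and DMSO the vehicle. Cells grow 18 h before a 1 h dye incubation at 37 C; signal is taken at Ex/Em 480/540 over 3 min.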
Background: A change in cytosolic calcium serves as a functional read-out for many receptors and channels.

The nature of test [6]: p53 small molecule agonists, cell-based qHTS assay with human liver microsomes (AID 1963577).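 Further: p53 response element beta-lactamase reporter cells with liver microsomes plus NADPH.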 An outline of the steps: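 With metabolic activation: human liver microsomes (0.5 mg/mL final) plus NADPH (0.5 mg/mL final) added alongside compounds to p53RE-bla cells; 16 h 37 C exposure; beta-lactamase read by LiveBLAzer fluorescence.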
Test [7] is described as follows: p53 small molecule agonists, cell-based qHTS assay with rat liver microsomes (AID 1963578). An outline of the steps:
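Metabolic activation by rat liver microsomes and NADPH, each 0.5 mg/mL final, added right after compounds to p53RE-bla reporter cells (4,000/well, plated 5 h earlier). 16 h at 37 C, then LiveBLAzer substrate for 2 h at room temperature in the dark; fluorescence read-out.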

Test [8] in a line: p53 small molecule agonists, cell-based qHTS assay with human liver microsomes: qHTS cell viability counter screen (AID 1963579). Further: nearly all actives have a fitted effect of over 45% in size. An outline of the steps:
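Metabolic activation used human liver microsomes and NADPH, both 0.5 mg/mL final, over 16 hours at 37 C on p53RE-bla cells (4,000/well). Cytotoxicity measured by CellTiter-Glo luminescence, 30 min at room temperature.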

Test [9] is described as follows: p53 small molecule agonists, cell-based qHTS assay with rat liver microsomes: qHTS cell viability counter screen (AID 1963580). Further: nearly all actives have a fitted effect of over 45% in size. In short, it runs like this:
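p53RE-bla HCT-116 cells were exposed 16 h at 37 C to compounds with rat liver microsomes (0.5 mg/mL) and NADPH (0.5 mg/mL). Viability was measured in the same wells as ATP content by CellTiter-Glo luminescence.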

Test [10] can be described thus: p53 small molecule agonists, cell-based qHTS assay: qHTS cell viability counter screen (AID 1963581). Further: nearly all actives have a fitted effect of over 45% in size. An outline of the steps: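 Compounds are pinned onto HCT-116 p53RE-bla cells and left 16 h at 37 C. Following the reporter FRET read, ATP is quantified by CellTiter-Glo luminescence after 30 min at room temperature.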
Test [11] is described as follows: p53 small molecule agonists, cell-based qHTS assay (AID 1963582; active means well fitted activation curve with a large enough effect in the signal ratio in the repeat runs, not every such curve was filed as active; the % refers to the signal ratio). In short, it runs like this: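 Agonist activity was scored from beta-lactamase FRET fluorescence in p53RE-bla cells treated 16 h at 37 C with compounds in DMSO, substrate incubation being 2 h at room temperature.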
For test [12], the target named is 5-hydroxytryptamine receptor 2A (Homo sapiens) (UniProt P28223). Kind of test: 5-hydroxytryptamine receptor 2A (HTR2A) small molecule antagonists, cell-based qHTS assay (AID 1963586). Further: nearly all actives have a fitted effect of over 45% in size. An outline of the steps: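 Antagonist-mode intracellular calcium assay: DOI (4 nM) added after 5 min compound pre-incubation at room temperature to dye-loaded HTR2A-CHO cells. Fluorescence followed for 3 min, sampled every second.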
Chain of 5-hydroxytryptamine receptor 2A (Homo sapiens) (P28223 whole entry, looked up): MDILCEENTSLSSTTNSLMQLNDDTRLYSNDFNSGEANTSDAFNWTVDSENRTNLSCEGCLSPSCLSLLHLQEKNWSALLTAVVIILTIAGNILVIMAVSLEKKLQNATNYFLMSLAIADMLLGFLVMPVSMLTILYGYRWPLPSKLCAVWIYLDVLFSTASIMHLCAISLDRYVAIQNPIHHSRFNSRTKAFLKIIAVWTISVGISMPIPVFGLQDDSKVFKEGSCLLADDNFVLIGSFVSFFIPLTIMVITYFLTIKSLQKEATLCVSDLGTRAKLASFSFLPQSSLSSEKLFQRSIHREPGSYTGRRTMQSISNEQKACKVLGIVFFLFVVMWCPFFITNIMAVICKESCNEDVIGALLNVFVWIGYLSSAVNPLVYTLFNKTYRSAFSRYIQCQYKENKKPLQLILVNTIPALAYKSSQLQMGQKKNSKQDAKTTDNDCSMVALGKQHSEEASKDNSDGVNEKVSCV

Test [13] shares this target. Kind of test: 5-hydroxytryptamine receptor 2A (HTR2A) small molecule agonists, cell-based qHTS assay (AID 1963587). Further: nearly all actives have a fitted effect of over 30% in size. An outline of the steps: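 CHO cells stably expressing human HTR2A, plated 18 h, loaded with calcium dye 1 h at 37 C. Agonist mode: compounds added and intracellular calcium fluorescence recorded kinetically for 2 min at 1 sec intervals.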
Test [14] has as its target Muscarinic acetylcholine receptor M1 (Homo sapiens) (UniProt P11229). Put plainly: Cholinergic receptor muscarinic 1 (CHRM1) small molecule antagonists, cell-based qHTS assay (AID 1963588). Further: nearly all actives have a fitted effect of over 40% in size. An outline of the steps:
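CHRM1-CHO calcium-flux assay, antagonist mode. Cells were seeded 18 h, dye-loaded 1 h at 37 C and given compound for 5 min at RT, then acetylcholine was added at 50nM. FDSS fluorescence was read 3 min; 15 concentrations, three runs.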

For test [15] the target is unchanged. Put plainly: Cholinergic receptor muscarinic 1 (CHRM1) small molecule agonists, cell-based qHTS assay (AID 1963589). Further: nearly all actives have a fitted effect of over 35% in size. An outline of the steps: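 Stable CHRM1-CHO cells (human receptor) were incubated 18 h, dye-loaded for 1 h at 37 C and exposed to test compounds for agonist activity, with calcium-dependent fluorescence followed kinetically.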
The nature of test [16]: cAMP Responsive Elements (CRE) small molecule agonists, cell-based qHTS assay (AID 1963590). In short, it runs like this: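 FRET-based beta-lactamase readout (LiveBLAzer B/G, 2 h RT) quantified CRE activation in HEK 293T CRE-bla cells after 3 h treatment with DMSO-dissolved compounds.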
The nature of test [17]: cAMP Responsive Elements (CRE) small molecule antagonists, cell-based qHTS assay (AID 1963591; active means well fitted inhibition curve with a large enough effect in the signal ratio in the repeat runs, not every such curve was filed as active; the % refers to the signal ratio). In short, it runs like this: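 qHTS in CRE-bla HEK 293T cells: compound in DMSO, then 0.25 uM NKH477 (final), 3 h at 37 °C/5% CO2; beta-lactamase FRET read-out after 2 h substrate incubation.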
The target in test [18] is Beta-2 adrenergic receptor (Homo sapiens) (UniProt P07550). Put plainly: Adrenergic beta2 receptor (ADRB2) small molecule antagonists, cell-based qHTS assay (AID 1963592). Further: series mostly up to about 92 µM; nearly all actives have a fitted effect of over 50% in size. In short, it runs like this: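 Cells (CHO, stable ADRB2 overexpression) incubated 18-20hr at 37C; compounds added from DMSO; agonist mix (1nM isoproterenol, 100uM IBMX, 25uM Ro-20-1724) added; 0.5hr RT; d2-cAMP and anti-cAMP-cryptate added; 1hr RT; 665/615 nm read.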
Chain of Beta-2 adrenergic receptor (Homo sapiens) (P07550 whole entry, looked up): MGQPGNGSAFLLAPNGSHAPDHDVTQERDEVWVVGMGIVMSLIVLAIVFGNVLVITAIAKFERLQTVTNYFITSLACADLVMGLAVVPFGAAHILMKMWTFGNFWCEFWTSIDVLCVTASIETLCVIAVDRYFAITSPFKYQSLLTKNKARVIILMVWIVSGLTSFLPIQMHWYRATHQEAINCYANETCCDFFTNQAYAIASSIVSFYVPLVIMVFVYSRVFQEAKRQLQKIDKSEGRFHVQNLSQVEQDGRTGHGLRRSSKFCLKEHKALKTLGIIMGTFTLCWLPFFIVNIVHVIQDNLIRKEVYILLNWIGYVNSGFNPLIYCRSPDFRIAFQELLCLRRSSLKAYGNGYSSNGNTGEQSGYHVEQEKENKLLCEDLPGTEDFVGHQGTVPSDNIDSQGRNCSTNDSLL

The target of test [19] is D(2) dopamine receptor (Homo sapiens) (UniProt P14416). Put plainly: Dopamine D2 receptor (DRD2) small molecule agonists, cell-based qHTS assay (AID 1963594). Further: nearly all actives have a fitted effect of over 35% in size. An outline of the steps:
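HEK293 cells stably expressing human DRD2, pre-treated with PDE inhibitor Ro20-1724 (0.1 mM final) and compound 10 min at room temperature, then stimulated with NKH477 (200nM […]) for 30 min. cAMP read by HTRF (665/620 nm).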

For test [20] the target is unchanged. Put plainly: Dopamine D2 receptor (DRD2) small molecule antagonists, cell-based qHTS assay (AID 1963595; active means well fitted inhibition curve with a large enough effect in the signal ratio in the repeat runs, with a control signal flat; the % refers to the signal ratio). In short, it runs like this:
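In this cell-based antagonist screen, compounds act for 10 min at room temperature before a 30 min challenge with 12 nM quinpirole and 200 nM NKH477. cAMP is quantified by HTRF competition in DRD2-HEK293 cells containing 0.1 mM Ro20-1724.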

Chain of D(2) dopamine receptor (Homo sapiens) (P14416 whole entry, looked up): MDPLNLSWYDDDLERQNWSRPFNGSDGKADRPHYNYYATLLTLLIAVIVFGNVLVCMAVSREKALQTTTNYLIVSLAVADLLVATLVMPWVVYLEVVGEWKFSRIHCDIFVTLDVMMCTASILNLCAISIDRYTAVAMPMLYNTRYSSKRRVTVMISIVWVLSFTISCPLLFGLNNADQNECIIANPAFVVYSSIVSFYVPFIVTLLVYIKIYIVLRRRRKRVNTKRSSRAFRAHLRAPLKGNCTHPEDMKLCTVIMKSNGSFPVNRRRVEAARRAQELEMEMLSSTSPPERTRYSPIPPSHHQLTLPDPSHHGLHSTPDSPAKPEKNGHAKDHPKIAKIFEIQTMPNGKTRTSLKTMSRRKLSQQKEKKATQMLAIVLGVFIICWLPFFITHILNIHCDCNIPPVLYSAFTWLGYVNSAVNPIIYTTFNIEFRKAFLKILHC
Chain of Muscarinic acetylcholine receptor M1 (Homo sapiens) (P11229 whole entry, looked up): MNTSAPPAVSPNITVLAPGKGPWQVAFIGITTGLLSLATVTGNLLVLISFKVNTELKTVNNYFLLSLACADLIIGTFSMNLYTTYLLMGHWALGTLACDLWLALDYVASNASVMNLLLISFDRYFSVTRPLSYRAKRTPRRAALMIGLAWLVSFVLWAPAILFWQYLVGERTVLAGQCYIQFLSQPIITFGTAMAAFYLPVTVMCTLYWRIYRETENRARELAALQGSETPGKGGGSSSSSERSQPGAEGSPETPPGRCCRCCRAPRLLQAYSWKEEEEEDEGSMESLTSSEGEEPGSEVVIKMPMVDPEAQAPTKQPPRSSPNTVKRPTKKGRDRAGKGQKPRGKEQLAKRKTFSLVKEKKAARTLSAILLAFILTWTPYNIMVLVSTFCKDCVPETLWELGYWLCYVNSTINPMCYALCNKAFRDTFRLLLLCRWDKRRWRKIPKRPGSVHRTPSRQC

`O=c1c2ccccc2c(=O)c2c1cc(Cl)c1[nH]c3c([nH]c12)c(Cl)cc1c(=O)c2ccccc2c(=O)c13`: the Potency entry in test [1], in [2], in test [3], in test [4], in test [5] and in [6] was “inactive” each time. Moreover, the Potency entry in test [7], in test [8], in [9], in test [10], in [11] and in test [12] was “inactive” each time. Also, the Potency result in [13], in test [14], in test [15], in test [16], in test [17] and in [18] was “inactive” each time. The Potency result in test [19] and in [20] was “inactive” each time.

Regarding `ClCCBr`, the Potency entry in test [1], in [2], in test [3], in test [4], in [5] and in [6] was “inactive” in each case. Besides, the Potency result in [7], in test [8], in test [9], in test [10], in test [11] and in test [12] was “inactive” in each case. Further, the Potency entry in test [13], in test [14], in [15], in test [16], in test [17] and in [18] was “inactive” each time. In addition, the Potency result in test [19] and in test [20] was “inactive” each time.

Take `Cc1ccccc1[N+](=O)[O-]`: the Potency result in [1], in [2], in test [3], in test [4], in [5] and in test [6] was “inactive” each time. Besides, the Potency entry in [7], in test [8], in test [9], in [10], in [11] and in test [12] was “inactive” throughout. Further, the Potency entry in test [13], in test [14], in [15], in test [16], in test [17] and in test [18] was “inactive” each time. Further, the Potency entry in test [20] is “inactive”.

Take `Nn1cnnc1`: the Potency result in test [1], in test [2], in test [3], in [4], in test [5] and in test [6] was “inactive” throughout. The Potency result in test [7], in [8], in [9], in [10], in [11] and in test [12] was “inactive” in each case. Also, the Potency result in test [13], in test [14], in [15], in test [16], in test [17] and in test [18] was “inactive” each time. Also, the Potency result in [19] and in test [20] was “inactive” throughout.

Take `CCCSC(=O)Cl`: the Potency result in test [1], in test [2], in [3], in test [4], in [5] and in test [6] was “inactive” throughout. The Potency entry in [7], in test [8], in [9], in test [10], in [11] and in [12] was “inactive” in each case. In addition, the Potency result in [13], in test [14], in [15], in [16], in test [17] and in test [18] was “inactive” throughout. Further, the Potency entry in test [19] and in [20] was “inactive” in each case.

In the case of `Cc1cccc(N=Nc2ccc(N(C)C)cc2)c1`, the Potency result in test [1], in test [3], in test [4], in test [5], in test [6] and in test [7] was “inactive” throughout. In addition, the Potency entry in [8], in test [9], in test [10], in test [11], in test [12] and in test [13] was “inactive” in each case. For the same molecule, the Potency result in test [14], in [15], in test [16], in test [17], in test [18] and in [19] was “inactive” in each case. Further, the Potency result in [20] was “inactive”. Further, in test [2], the Potency is 247 nM (active) and 1.72 µM (active).

`CCCCC(CC)COC(=O)c1c(Br)c(Br)c(Br)c(Br)c1C(=O)OCC(CC)CCCC` (stereo not drawn): the Potency result in [1], in [2], in test [3], in test [4], in [5] and in test [6] was “inactive” each time. For the same molecule, the Potency entry in test [7], in [8], in test [9], in test [10], in [11] and in [12] was “inactive” each time. Moreover, the Potency result in test [13], in [14], in test [15], in test [16], in [17] and in test [18] was “inactive” throughout. Besides, in [20], the Potency entry was “inactive”.
